# phage Ecoli inh – growth loss of phage-infected E. coli, primary screen, RecBCD inhibitor project, absorbance, with phage, HTS | inhibition, % at 11.9 µM | hit rate 0.26% among 360,000 | AID 651602, 2012; in the data active means inhibition above about 11%
# E coli growth-1 – E. coli V3065 growth inhibition, primary screen, counter-screen for AddAB inhibitor project, absorbance, OD600; 18 h; inhibition, % at 11.9 µM; AID 449728, 2010; hit rate 0.27% among 330,000;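 active means inhibition above the campaign's mean inhibition across all tested compounds plus 3 SD, cut at about 9.9% in these data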;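 further: uninfected addAB+ strain grown without phage in ampicillin broth; 0% = DMSO wells and 100% = ciprofloxacin 0.95 µg/ml wells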
# AddAB inh – growth inhibition of E. coli expressing H. pylori AddAB, primary screen, AddAB inhibitor project, absorbance; inhibition, % at 11.9 µM; hit rate 0.29% among 330,000; in the data active means inhibition above about 12%;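 further: 0% = vehicle wells of infected cells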
# E coli growth-2 – E. coli growth inhibition, primary screen, OD600; AID 1053175, 2014; hit rate 0.21% among 330,000; Escherichia coli growth, 23 h; active compounds read low; OD600 absorbance (no concentration beside the values);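 active means OD600 absorbance below the run mean of sample wells minus 3.6 SD, in any replicate, cut at about 0.56 in these data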
# Tat export inh – E. coli Tat export inhibitors, primary screen, MC4100, TorA-mCherry reporter, fluorescence, single point; inhibition, % at 10 µM; AID 488895, 2010; hit rate 0.036% among 340,000;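 active means mean replicate inhibition at least 50% and at least half of replicates individually reaching 50%; inconclusive means only one of the two criteria met; inactive means neither criterion met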;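 further: exported cargo escapes ClpAP degradation while cytoplasmic cargo is degraded and loses fluorescence; 0% = median of neutral control wells and 100% = median of NaSCN control wells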
# RecBCD conf – growth loss of phage-infected RecBCD+ E. coli, confirmation, RecBCD inhibitor project, absorbance, E. coli V66, T4 gene 2 phage; E. coli V66 + T4 2- phage, growth OD; inhibition, % at 11.9 µM; AID 651982, 2013; shares compounds with phage Ecoli inh; hit rate 45% among 890;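 active means mean inhibition over triplicates exceeding the hit threshold derived in the original primary screen, cut at about 11% in these data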
# Ecoli viability – E. coli viability inhibition, counter-screen for RecBCD inhibitor project, absorbance, high throughput; shares compounds with phage Ecoli inh; absorbance (OD) growth; inhibition, % at 11.9 µM; hit rate 29% among 890; AID 651983, 2013; in the data active means inhibition above about 20%;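 further: E. coli strain V66 grown with compound alone and no phage infection; 0% = bacteria with DMSO vehicle only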
# AddAB counter – growth loss of phage-infected AddAB-carrying E. coli, confirmation, counter-screen for RecBCD inhibitor project, absorbance, E. coli V3065, T4 phage. shares compounds with phage Ecoli inh. E. coli expressing H. pylori AddAB + T4 phage, OD growth; gene 2 mutant T4, recBCD-deleted host. inhibition, % at 11.9 µM. hit rate 45% among 890. AID 651984, 2013;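 active means mean inhibition above the solvent-only control wells' mean plus 3 SD, cut at about 22% in these data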;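 further: higher means less bacterial growth from phage killing when AddAB is blocked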
# * hit, by the source's call; u = inconclusive; x = not tested or not shown. The list is not random: actives were taken first. Their share in the collection is about 0.5%.
SMILES,phage Ecoli inh,E coli growth-1,AddAB inh,E coli growth-2,Tat export inh,RecBCD conf,Ecoli viability,AddAB counter
CCOC(=O)CCC(=O)O[C@H]1[C@H](O[C@@H]2[C@@H](C)[C@H](O[C@H]3C[C@@](C)(OC)[C@@H](O)[C@H](C)O3)[C@@H](C)C(=O)O[C@H](CC)[C@@](C)(O)[C@H](O)[C@@H](C)C(=O)[C@H](C)C[C@@]2(C)O)O[C@H](C)C[C@@H]1N(C)C,26*,22*,25*,x,19,14*,15,9
O=C(C(=O)c1cc(Br)ccc1O)c1cc(Br)ccc1O,13*,x,x,0.17*,-9,13*,17,16
O=C(NCc1ccccc1)C1CCN(S(=O)(=O)c2cccc3cccnc23)CC1,2,-2,1,0.74,-1,x,x,x
Cc1c(C(=O)NNC(=O)c2ccccc2O)oc2ccccc12,13*,x,x,x,x,6,8,8
O=C(c1ccc(NC2=NC3CS(=O)(=O)CC3S2)cc1)N1CCN(Cc2ccccc2)CC1 (centres undefined),13*,-1,-3,0.71,1,-3,-3,0
CCN1CSC(=S)N(Cc2ccccc2)C1,0,-1,1,0.54,-37,x,x,x
O=S(=O)(Nc1cc(Sc2ncn[nH]2)c(O)c2ccccc12)c1ccccc1,11*,x,x,0.61,-5,2,1,0
C/C(CC(=O)Nc1ccccn1)=N\NC(=O)c1ccccc1O,19*,9,10,x,1,9,10,12
O=C(OCc1ccccc1)C(=C(O)c1ccccc1Br)c1ccc(-c2ccccc2)cn1,x,x,x,0.7,x,x,x,x
COc1cc(OC)cc(C(=O)NN=Cc2ccc(OC)c(COc3ccc4ccccc4c3)c2)c1,x,x,x,0.73,x,x,x,x
Cc1ccc(SCC(O)=C(C#N)c2nc3ccccc3n2C)cc1,x,x,x,0.71,x,x,x,x
Nc1nc(=O)n(C2CC(O)C(CO)O2)cc1Cl (centres undefined),12*,x,x,x,x,4,4,38*
O=C(N/N=C\c1ccc(F)cc1)c1ccc(F)cc1,5,-3,-1,x,1,x,x,x
Cc1ccc(/C=C/C(=O)c2c(C)nc3ccccn23)cc1,12*,2,2,0.68,-1,-2,-3,1
CO[C@H]1/C=C/O[C@@]2(C)Oc3c(C)c(O)c4c(O)c(c5c(c4c3C2=O)NC2(CCN(CC(C)C)CC2)N=5)=NC(=O)/C(C)=C\C=C\[C@H](C)[C@H](O)[C@@H](C)[C@@H](O)[C@@H](C)[C@H](OC(C)=O)[C@@H]1C,95*,x,x,x,107*,95*,99*,100*
COC(=O)C1CCCN1C(=O)C(NC(=O)OC(C)(C)C)C(C)C (centres undefined),x,x,x,0.67,x,x,x,x
O=c1[nH]c(=O)n([C@H]2C[C@H](O)[C@@H](CO)O2)cc1I,10,4,3,x,13,x,x,x
O=C(NCCSc1c[nH]c2ccccc12)c1c(F)cccc1F,0,1,-1,0.65,2,x,x,x
CCCC(=O)NC(c1cccc([N+](=O)[O-])c1)c1ccc2cccnc2c1O (centres undefined),23*,x,x,x,x,16*,20*,26*
Cc1ccc(C(C)C)c(OCc2ccc(C(=O)NN=Cc3ccc(O)cc3O)cc2)c1,x,x,x,0.68,x,x,x,x
COc1ccc(C2C=CCN(C(=O)c3ccc(C)cc3)CC(=O)N2Cc2ccc(F)cc2)cc1 (centres undefined),x,x,x,0.67,x,x,x,x
COc1ccc(CN(C(CO)CC(C)C)S(=O)(=O)N(Cc2ccccc2)C(CO)CC(C)C)cc1 (centres undefined),x,x,x,0.68,x,x,x,x
Oc1ccccc1C=NNC(=S)NN=Cc1ccccc1O,13*,x,x,0.57,-2,13*,13,38*
CCc1ccc(NC(=O)CCC(=O)N2CCSc3ccccc32)cc1,14*,4,6,0.67,7,-3,-3,2
NC(=O)C1CCCNc2c(I)cc([N+](=O)[O-])cc2C(=O)NC(CO)C(=O)NCC(=O)N1 (centres undefined),x,x,x,0.68,x,x,x,x
